# KDM4E inh = blocks human JMJD2E demethylase activity; AID 2147; actives 1.6% (n = 230,000); Potency, µM (doses to about 57.1 µM), inactives show at the top dose activity change, negative = inhibition, most hits filed as inhibitors; JMJD2E catalytic domain, FDH-coupled NADH fluorescence (FDH is formaldehyde dehydrogenase); B2RXH2; active = well fitted inhibition curve with a large enough effect, not every such curve was filed as active; inconclusive = small, poorly fitted or top-dose-only effect, or another doubt; inactive = no such curve, though single readings can be large or run the other way;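 note: potency is the fitted concentration of half-maximal effect; 0% = wells with enzyme and -100% = buffer wells without enzyme; nearly all actives have a fitted effect of over 50% in size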
# ALDH1A1 block = ALDH1A1 (human) enzyme inhibition | Purified ALDH1A1, NADH fluorescence, propionaldehyde substrate | Potency, µM (series often up to 75.3 µM), without a hit: at the highest dose activity, negative = inhibition, usual class: inhibitors | actives 7.3% (n = 220,000) | AID 1030; active = well fitted inhibition curve with a large enough effect, not every such curve was filed as active; inconclusive = small, poorly fitted or top-dose-only effect, or another doubt; inactive = no such curve, though single readings can be large or run the other way;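 note: potency is the fitted concentration of half-maximal effect; plate controls were no enzyme wells and a reference inhibitor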
# Target sequence (P00352 whole entry, looked up): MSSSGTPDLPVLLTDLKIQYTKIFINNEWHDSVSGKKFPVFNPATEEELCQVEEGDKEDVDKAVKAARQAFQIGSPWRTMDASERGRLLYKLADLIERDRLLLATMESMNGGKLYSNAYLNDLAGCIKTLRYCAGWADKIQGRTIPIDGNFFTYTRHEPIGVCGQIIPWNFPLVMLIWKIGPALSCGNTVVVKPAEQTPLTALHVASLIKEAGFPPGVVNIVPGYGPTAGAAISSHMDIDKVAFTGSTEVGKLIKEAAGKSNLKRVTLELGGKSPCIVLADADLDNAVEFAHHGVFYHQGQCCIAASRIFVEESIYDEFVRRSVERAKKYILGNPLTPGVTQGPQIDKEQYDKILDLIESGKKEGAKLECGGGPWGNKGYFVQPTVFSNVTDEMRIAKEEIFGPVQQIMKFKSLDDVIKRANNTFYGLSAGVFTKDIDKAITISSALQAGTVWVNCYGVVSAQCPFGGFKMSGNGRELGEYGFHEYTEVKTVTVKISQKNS
# RGS12 GoLoco inh = RGS12 GoLoco-Gai1 interaction inhibition; AID 880; actives 0.44% (n = 230,000); P63096; Potency, µM (top dose mostly 61.6 µM), without a hit: at the top dose activity, negative = inhibition, hits mostly inhibitors; Gai1:RGS12 GoLoco peptide FP, rhodamine, 10 min; active = well fitted inhibition curve with a large enough effect, not every such curve was filed as active; inactive = no such curve, though single readings can be large or run the other way; note: potency is the fitted concentration of half-maximal effect; nearly all actives have a fitted effect of over 30% in size
# NPSR antagonist = neuropeptide S receptor (human) antagonism, cAMP | Q6W5P4 | CHO-NPSR cells, cAMP TR-FRET, antagonist mode | Potency, µM (series often up to 38.3 µM), inactives show at the highest dose activity change, negative = inhibition, usual class: inhibitors | actives 1% (n = 220,000); note: potency is the fitted concentration of half-maximal effect; nearly all actives have a fitted effect of over 50% in size
# Sfp PPTase inh = inhibitors of Bacillus subtilis Sfp phosphopantetheinyl transferase; Q9F4F7; Biochemical Sfp PPTase activity, qHTS; Potency, µM, inactives show largest response in the series, negative = inhibition, hits mostly inhibitors; actives 3.5% (n = 310,000); AID 1490;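 note: the enzyme is Sfp with the accession as filed and its product quenches rhodamine fluorescence; potency is the fitted concentration of half-maximal effect; 0% = enzyme reaction without inhibitor and -100% = no enzyme wells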
#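 Reaction rates are the 30-min fluorescence difference (ex 525, em 598 nm) in wells containing 15 nM Sfp, 5 uM rhodamine-CoA and 12.5 uM BHQ-2-YbbR at pH 7.6 with 10 mM MgCl2.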
# FBPA coupling cs = counter-screen for Giardia aldolase inhibitors: coupling enzyme system | activity change, negative = inhibition, % at 58.2 µM, hits read low | actives 0.67% (n = 290,000) | coupling enzyme system counterscreen, AmpLite Red fluorescence; in the data active = activity change below about -30%
#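 Fluorescence at 525 nm excitation and 598 nm emission measured inhibition of the coupled detection system without aldolase. Compounds (at 57.5 uM final) were preincubated 10 min at room temperature with coupling enzyme reagent before a 20 min substrate/AmpLite Red step.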
# Active calls of the source: *; u = inconclusive; x = no result shown; [ ] = another dose, or the depositor's remark. The list is not random: actives were taken first. Their share in the collection is about 8.5%. Unless noted, calls come from the whole dose curve; as a rule, active = well fitted curve in the direction sought with a large enough effect; inconclusive = small, poorly fitted or top-dose-only effect, or another doubt; inactive = no such curve, though single readings can be large; an effect the other way counts as inactive or inconclusive. Unless noted, % is set by controls: 0 for no effect and ±100 for the full control effect.
SMILES,KDM4E inh,ALDH1A1 block,RGS12 GoLoco inh,NPSR antagonist,Sfp PPTase inh,FBPA coupling cs
COc1ccc2cc(C3CC(c4ccco4)=NN3C(=O)CCC(=O)O)c(Cl)nc2c1 (stereo not given),u,-5%,1%,-20%,50µM*,7
CC[n+]1ccc(/C=C2\Sc3ccccc3N2CCCS(=O)(=O)[O-])c2ccccc21,u,-11%,16%,-6%,-11%,1
CC(C)Nc1ccc(Nc2ccnc3cc4ccccc4cc23)cc1,-3%,-1%,9%,u,-19%,-3
Cc1ccc(CN(C(=O)c2csnn2)C(C(=O)NC2CCCC2)c2ccc(C)o2)cc1 (stereo not given),2%,14µM*,8%,-16%[46.1 µM],3%,1
Cc1cccc(NC(=O)/C(C#N)=C\c2cn(CC(=O)O)c3ccccc23)c1,-7%,20µM*,172%,-2%,10%,0
CCCC(=O)Oc1ccc(C2NC(=O)c3ccccc3O2)cc1OC (stereo not given),x,x,x,x,13%,2
O=Cc1cn(CC(=O)N2CCc3ccccc32)c2ccccc12,-6%,18µM*,12%,-11%,-4%,8
C=CCOc1c(Cl)cc(CNCCCN2CCOCC2)cc1OC,x,x,x,x,4%,2
O=C(ONc1ccc(N=NC(=O)c2ccccc2O)cc1)c1ccccc1,-28%,u,-2%,0%[46.1 µM],-15%,-1
COC(=O)C[C@@H]1O[C@H]1[C@H](C)[C@@H](OC)C(C)C,x,-14%[13.5 µM],x,x,11%,0
COc1ccc(NC(=O)C2CCN(c3nnnn3-c3ccccc3)CC2)cc1,3%,13µM*,10%,-11%[46.1 µM],15%,-1
COC(CNC(=O)CCc1c(C)nc2c(-c3ccccc3)c(C)nn2c1C)OC,x,x,x,x,-8%,0
O=C(CSc1ncn[nH]1)Nc1cc(S(=O)(=O)N2CCCC2)ccc1Cl,u,16µM*,5%,-3%,-13%,2
COc1ccc2cc(CCNC(=O)c3ccc(Br)o3)c(=O)[nH]c2c1,-24%,u,8%,-5%[46.1 µM],1%,1
CCCN1C/C(=C/c2ccc3c(c2)OCO3)C(=O)/C(=C/c2ccc3c(c2)OCO3)C1,10µM*,u,0%,-40%,40µM*,1
COc1ccc(C(=O)NCCSC2CCCCC2)cc1,13%,3.5µM*,5%,6%,9%,1
Cc1cc[n+](-c2nc3ccccc3nc2[N-]S(=O)(=O)c2ccccc2)cc1,-1%,u,x,1%[46.1 µM],12%,0
CCOc1ccc(/C=C/C2=Cc3c(sc(NC(=O)CSc4n[nH]c(N)n4)c3C#N)C(C)(C)C2)cc1,-2%,25µM*,301%,-21%[46.1 µM],40µM*,0
Cc1cc(O)c(/C=N/Nc2cccc(Cl)c2)c(=O)o1,u,u,11%,-14%[46.1 µM],-15%,0
O=C(CN1CCOCC1)Nc1ccccc1C(=O)Nc1ccccc1,x,x,x,x,-5%,-3
CN(Cc1ccccn1)C(=O)C1CCC(=O)N(Cc2cccc(C(F)(F)F)c2)C1 (stereo not given),x,x,x,x,15%,1
COCCNc1c([N+](=O)[O-])c(=O)n(-c2ccccc2)c2ccccc12,8%,u,-4%,18%,-1%,1
O=C(COc1ccccc1[N+](=O)[O-])Nc1ccc2c(c1)OCO2,4%,-15%,9%,1%,9%,6
CN(CCc1ccccn1)C1CC(=O)N(c2ccc(Cl)cc2)C1=O (stereo not given),0%,25µM*,-5%,-7%[46.1 µM],-17%,5
COc1ccc([N+](=O)[O-])cc1COc1cc(C)cc2oc(=O)cc(-c3ccccc3)c12,1%,2µM*,3%,u,-2%,-3
SMILES,KDM4E inh,ALDH1A1 block,RGS12 GoLoco inh,NPSR antagonist,Sfp PPTase inh,FBPA coupling cs
COc1cc2cc(CN(Cc3cccnc3)C(=O)Nc3ccccc3F)c(=O)[nH]c2cc1OC,u,u,1%,-9%,-3%,-2
Cc1cccc(C(=O)N2CCCC(N3CCN(Cc4ccc5c(c4)OCO5)CC3)C2)n1 (stereo not given),x,x,x,x,8%,-2
COc1ccc(/C=N/Nc2nc(NCc3ccco3)nc(Nc3ccc(OC)cc3)n2)cc1,u,11µM*,12%,-16%,15%,0
COCCNC(=O)c1cccc(NS(=O)(=O)c2cccc3cccnc23)c1,2%,u,-4%,8%,-1%,0
O=C(CN(C(=O)c1csnn1)c1ccc2c(c1)OCCO2)NCc1ccc(F)cc1,x,x,x,x,11%,2
Cc1cccc(NC(=O)c2cc(NC(=O)C3CCCCC3C(=O)O)ccc2N2CCCCC2)c1 (stereo not given),-6%,18µM*,4%,-28%[46.1 µM],16%,3
CCC1CCCCN1S(=O)(=O)c1ccc(NC(=O)c2nc(S(C)(=O)=O)ncc2Cl)cc1 (stereo not given),x,x,x,x,25µM*,0

# Screening results (PubChem)
